Screens: PubChem, Sanford-Burnham Center for Chemical Genomics
In the library only some 4% were active in any assay of this set; here they are far more common.
CF NFkB inh: cystic fibrosis NF-kB activation inhibition | KKLEB NF-kB-GFP reporter, PAF-induced, GFP fluorescence overnight | inhibition, % at 5 µM | 360,000 compounds, 0.86% hits | AID 588850;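 active means at least 50% inhibition at 5 µM, scaled per plate between neutral and stimulator controls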;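 further: PAF is a Pseudomonas aeruginosa culture filtrate used as stimulus; plate controls were PAF-stimulated DMSO wells for no effect and unstimulated DMSO wells for full effect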
TROY signal inh: blocks TROY-dependent signaling in reporter cells. Q293 LMP1-TROYcd NF-kB luciferase reporter, 4 h. inhibition, % at 10 µM. 360,000 compounds, 0.98% hits;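 active means compounds whose plate-normalised and pattern-corrected inhibition of the luciferase reporter signal at the single screening dose is 50% or more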
TWEAK-Fn14 inh: blocks TWEAK-Fn14 interaction in a reporter cell assay. 360,000 compounds, 2% hits. inhibition, % at 10 µM. TWEAK-stimulated Fn14 reporter cells, luciferase luminescence, 8 h; in the data active means inhibition above about 50%
KKLEB tox: reduces viability of KKLEB cystic fibrosis airway cells; KKLEB CF airway cells viability, ATPlite luminescence, overnight; active compounds read low; cells stimulated with P. aeruginosa culture filtrate; activity change (cytotoxicity), % at 5 µM; 360,000 compounds, 0.36% hits; AID 602141;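 active means corrected activity change at or below -50% at 5 µM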
HIF-2a inh: blocks HIF-2a reporter activity; 786-0 RCC cells HIF-2a reporter, luciferase luminescence, overnight; inhibition, % at 18.8 µM; 360,000 compounds, 0.72% hits; AID 624352;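 active means inhibition of the luminescence signal of 40% or more relative to plate controls, in a single-dose primary screen at 18.75 µM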
Peg3 promoter: reduces Peg3 promoter-driven luciferase expression in HeLa; inhibition, % at 20 µM; 360,000 compounds, 1.7% hits; AID 588405; HeLa PEG-Prom luciferase reporter, luminescence, overnight;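 active means inhibition of at least 50% at 20 µM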
* hit, by the source's call; . = not tested or not shown.

SMILES	CF NFkB inh	TROY signal inh	TWEAK-Fn14 inh	KKLEB tox	HIF-2a inh	Peg3 promoter
Cc1c(OCC(=O)NCCCN2CCOCC2)ccc2c3c(c(=O)oc12)CCC3	-9	-10	-21	-4	-18	-4
CCc1ccc2c(c1)C(=O)c1ccccc1C2=O	-24	-67	-36	3	-267	-284
O=C(c1ccncc1)N1N=C(c2ccc(Br)cc2)CC1c1ccccc1O (centres undefined)	22	12	11	1	14	15
O=C(NCc1ccccn1)C1CCN(S(=O)(=O)c2ccccc2)CC1	-18	.	88*	4	8	20
CC(C)=CCN1CCN(Cc2ccc(N3CCNC3=O)cc2)CC1CCO (centres undefined)	10	4	5	-12	-9	-2
Cc1cc(C)c(C)c(OCCn2ccnc2)c1	-10	20	111*	5	9	20
CC(=O)NCCNC(=O)c1oc2ccccc2c1CSc1ncn[nH]1	-5	9	-21	0	13	11
Clc1ccccc1OCCNc1nc(NCC2CC2)nc2ccsc12	2	22	27	-8	-15	-8
N#Cc1ccc(-c2ccc(Cl)cc2)nc1SCC(=O)c1cccc(Cl)c1	9	2	-51	-17	16	86*
CCn1cc(C(=O)NC(=S)Nc2sc3c(c2C(=O)OC)CCCCCC3)cn1	19	71*	-19	-21	11	39
COc1ccc(-c2c(C)nc3c(-c4ccc(F)cc4)cnn3c2N)cc1	6	55*	46	-10	-170	-66
CC1(C)CC[C@]2(C(=O)O)CC[C@]3(C)C(=CCC4[C@]56CC[C@@](O)(OC5)C(C)(C)C6CC[C@]43C)C2C1 (some centres undefined)	28	65*	23	4	13	7
COc1ccc(CC(=O)O/N=C(\N)c2ccccn2)cc1	6	-18	9	-3	-146	-70
O=C(CCNS(=O)(=O)c1ccccc1)OCc1nnc(-c2ccccc2)o1	-1	61*	1	15	-64	-51
Cc1ccc(NC2=CC(=O)C(=O)c3ccccc32)cc1	59*	-18	16	-29	-47	-137
CCc1nc(Nc2ccc(OC)c(OC)c2)c2nnn(Cc3ccccc3Cl)c2n1	11	50	52*	2	13	25
CCOC(=O)c1ccc(NC2OC(=O)c3ccccc32)cc1 (centres undefined)	7	15	-1	-4	4	-13
COC(=O)c1ccc(S(=O)(=O)NCc2ccc(OC)cc2)n1C	20	-3	-12	-1	14	25
Cc1ccc(S(=O)(=O)Nc2ccc(Br)cc2C(NCC(=O)O)c2ccccc2)cc1 (centres undefined)	24	0	12	8	20	10
CC12CCC(C/C1=N\N=C1\NC(=O)/C(=C\c3ccc(Cl)cc3)S1)C2(C)C (centres undefined)	89*	34	39	-94*	-84	-30
O=C(Nc1ccc(Br)c(C(F)(F)F)c1)c1ccc(C(F)(F)F)cc1	65*	47	63*	-69*	-274	-48
O=C(Nc1nccc(-c2cccs2)n1)c1ccccc1Cl	-11	-31	-12	-14	-99	-110
CCOC(=O)Cc1csc(N/N=C\c2cccc(Br)c2)n1	-1	-29	39	-2	16	-50
CC(=O)c1ccc(NS(=O)(=O)c2cccc(C(=O)Nc3ccccc3C(=O)O)c2)cc1	-6	13	82*	-3	5	12
Cc1nnc(NC(=O)c2ccc3c(c2)OCO3)s1	0	-39	1	5	-184	-160
SMILES	CF NFkB inh	TROY signal inh	TWEAK-Fn14 inh	KKLEB tox	HIF-2a inh	Peg3 promoter
O=C(CCCSc1nc2ccccc2[nH]1)N1CCN(c2ccc([N+](=O)[O-])cc2)CC1	2	37	50*	-8	29	19
S=C(NCCCN1CCOCC1)N1CCN(c2ccccc2)CC1	2	6	1	3	11	9
Cc1ccc2nc(N(CCCN(C)C)C(=O)c3ccc(S(=O)(=O)N(C)C)cc3)sc2c1	3	-11	4	-4	16	7
CCOc1cc2[nH]c(=O)n(Cc3ccc(C(=O)NCCCN4CCC(C)CC4)cc3)c(=O)c2cc1OCC	-11	15	-31	-3	17	82*
COCCNc1nc(Oc2cccc(F)c2)c2sccc2n1	33	-5	13	-14	8	7
CC(C)(C)OC(=O)NCc1ccc(CNC(=O)c2[nH]cnc2C(=O)NCC(=O)OCc2ccccc2)cc1	-6	46	17	-2	13	52*
Cc1cccc(Nc2nnc(SCC(=O)Nc3cccc(S(=O)(=O)N4CCCCC4)c3)s2)c1	10	12	60*	-16	-200	-202
Cn1c(/C=C/c2ccccc2)nc2ccccc21	-43	31	83*	-34	23	39
COc1ccc(C(=O)N2CCCc3ccccc32)cc1OC	27	3	-8	3	19	11
CC(OC(=O)c1ccc(Cl)c([N+](=O)[O-])c1)C(=O)N1CCN(Cc2ccccc2)CC1 (centres undefined)	14	31	3	2	25	78*
CN1CCN(c2ccc([N+](=O)[O-])cc2C(=O)N2CCCCC2)CC1	14	8	12	8	7	-7
COc1cc(Cl)c(C)cc1NC(=O)c1ccccc1NC(=O)CN1CCN(c2ccccn2)CC1	11	-7	-17	-6	19	91*
CCOC(=O)c1c(N)n(CCOC(=O)c2cccs2)c2nc3ccccc3nc12	50*	23	-14	-38	-6	-16
O=c1c2ccccc2sn1-c1ccc(F)cc1	32	-20	-5	-9	-94	-65
Cc1cccc(CN2C(=O)/C(=C\c3ccc(C(=O)NCCCN4CCN(C)CC4)cc3)Oc3ccccc32)c1	5	-11	-173	-28	3	87*
CSc1ccc(/C=N/NC(=O)c2ccc(O)cc2)cc1	8	-43	-1	2	-214	-295
C[N+]1(C)CC[C@H](OC(=O)[C@@](O)(c2ccccc2)C2CCCC2)C1	-26	5	6	-67*	-9	-4
COc1ccc(/C=C(\CC(=O)O)c2nc3ccccc3s2)cc1O	6	-10	17	6	10	9
COc1ccc(-c2sc3cc4c(cc3c2-c2ccc(OCCN3CCOCC3)cc2)OCO4)cc1	38	-19	12	-11	-5	17
Cc1cc(=O)oc2cc(OCC(=O)N3CCCC(C)C3)ccc12 (centres undefined)	7	-36	-18	-5	-19	-3
C/C(=N\NC(=O)c1cccc(S(=O)(=O)N2CCCC2)c1)c1ccncc1	-7	5	-9	7	11	-9
